In PubChem BioAssay:

Tested on: Sonic hedgehog protein (Shh)
Experiment: small-molecule binders of Shh protein, primary screen, biochemical, small-molecule microarray, 635/667 nm fluorescence (AID 1151);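 also: Shh protein binding to compounds spotted on small-molecule microarray slides; score combines spot fluorescence intensity with signal-to-noise across triplicate slides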
Conditions: small-molecule microarray binding, 635 nm fluorescence; higher = more signal

| Compound | composite z-score |
| --- | --- |
| COCCOC(=O)N1C(=O)[C@@]2(c3cc(C#CCC(C(=O)OC)C(=O)OC)ccc31)[C@H](C(N)=O)[C@H]1C(=O)O[C@H](c3ccccc3)[C@H](c3ccccc3)N1[C@@H]2c1ccc(O)cc1 | 1.75 |
| COc1cc(OC)c(C(O)C2C=CC3C(=O)N(c4ccccc4)C(=O)C3N2Nc2ccc(C(C)C)cc2)cc1Br (stereo not given) | 0.415 |
| C#CCN1[C@@H](Cc2ccccc2)C(=O)O[C@H](Cc2ccccc2)[C@@H]1/C=C/C1CC1 | 0.482 |
| CN(C)CCCNC(=O)[C@@H]1c2ccccc2C(=O)N(Cc2ccccc2C(F)(F)F)[C@H]1c1ccc(CO)cc1 | 0.547 |
| COc1ccc([Si](C)(C)[C@H]2[C@H](CCO)O[C@@]3(C(=O)N(Cc4ccc(NC(=O)[C@H](C)O)cc4)c4ccccc43)[C@@H]2C)cc1 | 0.785 |
| CCOC(=O)C[C@H]1[C@H](OC(=O)c2ccccc2-c2ccccc2)[C@@H](NC(=O)c2ccc3ccccc3c2)c2cc(OCCCO)ccc2N1C(=O)Cc1ccc(OC)cc1 | -0.314 |
| COCCCN1C(=O)[C@@]2(c3ccc([N+](=O)[O-])cc3)CC(=O)N(CC34CC5CC(CC(C5)C3)C4)[C@@H]2c2ccc(CO)cc21 | 0.791 |
| C=C1C(=O)C=C2CN(C(=O)c3ccccc3)[C@@](Cc3ccc(OC)cc3)(C(=O)OC)[C@@H]12 | 0.193 |
| C=CCNC(=O)[C@H]1[C@@H]2C(=O)O[C@@H](c3ccccc3)[C@@H](c3ccccc3)N2[C@@H](c2ccc(OCCO)cc2)[C@]12C(=O)Nc1ccccc12 | -0.0035 |
| COCCOC(=O)N1C(=O)[C@@]2(c3ccccc31)[C@H](c1ccc(O)cc1)N1[C@H](c3ccccc3)[C@H](c3ccccc3)OC(=O)[C@H]1[C@@H]2C(=O)N1CCCCCCC1 | 1.96 |
| C[N+](C)(C)CCCCNC(=O)[C@H]1C[C@H]2C(=O)N[C@@H](Cc3ccccc3)C(=O)N2[C@H]1c1cccc(OCCO)c1 | 2.23 |
| CC(C)[Si](C#CCCc1ccccc1)(O[C@H](c1ccccc1)c1cn(Cc2ccccc2)nn1)C(C)C | 0.814 |
| COc1ccc([Si](C)(C)[C@@H]2[C@@H](CC(=O)N3Cc4ccccc4C[C@H]3CO)O[C@]3(C(=O)N(Cc4cccc(N5CCOC5=O)c4)c4ccccc43)[C@H]2C)cc1 | 2.11 |
| CN1C(=O)[C@@H]2[C@@H](CC(COc3ccccc3)=C3[C@@H](CCc4ccccc4)OB(O)C[C@@H]32)C1=O | 0.394 |
| COc1cc(C(O)C2C=CC3C(=O)N(c4ccccc4)C(=O)C3N2Nc2ccccc2F)cc(OC)c1OC (stereo not given) | 0.429 |
| CCCCN1CC=CC23O[C@@H]4/C=C\CCCOC(=O)C4[C@H]2C(=O)N(C(CO)C(C)C)[C@@H]3C1=O (stereo not given in full) | 1.14 |
| O=C1N(CCS(=O)(=O)c2ccccc2)c2ccccc2C[C@]12N=C(c1ccc(OCCCO)cc1)O[C@@H]2c1ccccc1 | 0.372 |
| O=C1NC(=O)C2C1C=CC(C(O)c1ccc([N+](=O)[O-])cc1)N2Nc1ccccn1 (stereo not given) | -0.371 |
| O=C1[C@H]2C=C(I)[C@H](C[C@@H]2OCCCCCCO)[C@@]12CO2 | 1.07 |
| CN(C)C(=O)[C@]1(Cc2ccccc2)N=C(c2ccc(OCCCO)cc2)O[C@@H]1c1ccccc1CN=[N+]=[N-] | 0.0325 |
| Cc1ccc(C(C)CC(O)C2C=CC3C(=O)N(C)C(=O)C3N2Nc2ccccc2)o1 (stereo not given) | 1.08 |
| CCCCCCc1nc(-c2ccc(-c3ccc(Cl)c(Cl)c3)o2)cc2c1[Si](C(C)C)(C(C)C)OC2 | -0.583 |
| CC1CC/C=C\[C@H]2OC34C=CCN(c5ccc(Cl)cc5)C(=O)[C@H]3N(CCCCCCO)C(=O)[C@]4(C)C2C(=O)O1 (stereo not given in full) | -0.12 |
| C=C(CCCC)/C(=C/C[C@H](OC(=O)c1ccncc1)c1cccc(OCCO)c1)c1cnc2ccccc2c1 | 1.78 |
| C[C@@H]1ON(c2ccccc2)[C@H](c2ccccc2)[C@H]1C(=O)O | 1.01 |
| CCOC(=O)C1=CC[C@@H](c2ccc(OC)cc2)N(S(=O)(=O)c2ccc(C)cc2)[C@H]1CC | 0.964 |
| COC(=O)[C@@]1(Cc2ccc(OC)cc2)[C@H]2c3cc(C(=O)N(C)C)[nH]c3C[C@H]2CN1C(=O)c1ccccc1 | -0.814 |
| CCCCC(O)C1C=CC2C(=O)N(c3ccccc3)C(=O)C2N1Nc1ccccc1 (stereo not given) | -1.35 |
| CC(C)OC(=O)CC(=O)CC(O)c1cccc([N+](=O)[O-])c1 (stereo not given) | -0.352 |
| O=C1NC(=O)C2C1C=CC(C(O)c1ccc(B(O)O)cc1)N2Nc1ccc(Cl)cc1Cl (stereo not given) | -0.589 |
